# Assay results published in PubChem BioAssay AID1117361 (Southern Research Institute, 2015).
# In all, about 3,600 compounds went through this assay and about 900 (25%) were called active. No rule for the calls is given here. These entries were drawn from the full list. Measured potencies and affinities stand elsewhere.
# Target: Protein Tat (Human immunodeficiency virus type 1 group M subtype B (isolate HXB2)) (UniProt P04608)
# Test: inhibitors of Tat binding to TAR RNA, dose response, counter-screen for Vif-APOBEC3G degradation inhibitor project, biochemical, fluorescence polarization, FAM-labeled TAR RNA (AID 1117361)
# Settings: outcome: dose series up to 100 µM unless noted; series mostly up to 100 µM; inhibition: at the top concentration
SMILES,inhibition,outcome
COc1ccc(/C=N/NC(=O)CNc2n[nH]c(=O)[nH]c2=O)cc1OC,28% (inactive),–
O=C(Nc1nc2n(n1)C(c1ccccc1)CC(c1ccc(Cl)cc1)N2)c1ccco1 (configuration not stated),2.7% (inactive),–
COc1cccc(-c2nc3cc(C)ccc3o2)c1,4.73% (inactive),–
Cc1nc2nc(-c3ccccc3)cn2nc1C,20.9% (inactive),–
CON(c1nc(N(C)C)nc(N(C)C)n1)S(=O)(=O)c1ccccc1Cl,1.35% (inactive),–
O=S(=O)(c1ccc(Cl)s1)N1CCN(Cc2ccccc2)CC1,8.11% (inactive),–
O=C(Cn1nc(-c2ccc(Cl)cc2)ccc1=O)NCc1ccc2c(c1)OCO2,–,inactive
CC1CCN(Cc2cnc(Cl)s2)CC1,4.05% (inactive),–
CCn1c(SCC(=O)OC)nc2sc3c(c2c1=O)CCC3,1.67% (inactive),–
CCCCSc1nc2sc3c(c2c(=O)[nH]1)CCC3,–,inactive
Cc1nn(C)cc1CNC(=O)C1C2CCC(C2)C1C(=O)O (configuration not stated),–,inactive
CCN1C(=O)CS/C1=C(\C#N)S(=O)(=O)c1ccccc1,–,inactive
Clc1ccc(CSCCc2ccncc2)cc1,–,inactive
COC1=C(Br)C(=O)c2nc(C)ccc2C1=O,–,inactive
COC1=C(N)C(=O)c2nc(C)ccc2C1=O,19.7% (inactive),–
CCOC(=O)C1(Cc2ccc(OC)cc2)CCN(C(=O)Cc2cccnc2)CC1,1.65% (inactive),–

SMILES,inhibition,outcome
COC(=O)C(Cc1c[nH]c2ccccc12)NC(=O)C(C)C (configuration not stated),–,inactive
Cc1ccc(CNC(=O)CCC2CCCN(Cc3cc4ccccc4o3)C2)o1 (configuration not stated),14.8% (inactive),–
Cc1ccc(CCNC(=O)C2CCCN(S(=O)(=O)c3c(C)noc3/C=C/N(C)C)C2)cc1 (configuration not stated),–,inactive
Cc1ccc(S(=O)(=O)c2c(N)n(NC(=O)C3CC3)c3nc4ccccc4nc23)cc1,–,inactive
Cc1ccc(C)c(CN2C(=O)C(C)Oc3ccc(C)cc32)c1 (configuration not stated),–,inactive
CC1(C)Cc2c(c(=S)nc(-c3ccccc3)n2CCCN2CCOCC2)CO1,0.68% (inactive),–
C=CCN=c1scc(C)n1/N=C/c1ccc(O)c(O)c1,3.3% (inactive),–
COc1ccc(Cl)cc1N(CC(=O)Nc1ccc2c(c1)OCO2)S(C)(=O)=O,–,inactive
COC(=O)c1cccc(NC(=O)NC2CCCN2S(=O)(=O)c2ccc(Cl)cc2)c1 (configuration not stated),1.35% (inactive),–
CS(=O)(=O)N(C(=O)NC(=O)NC1CCS(=O)(=O)C1)C1CCCCC1 (configuration not stated),–,inactive
COc1ccc(C2CC(=O)Nc3cc(C)c(C)cc32)c(OC)c1OC (configuration not stated),18.9% (inactive),–
CC(C(=O)N1CCOCC1)(c1ccccc1)c1ccccc1,2.03% (inactive),–
CC(=O)c1ccc(Nc2nc(=O)c3cccnc3s2)cc1,–,inactive
CN(C)c1ccc(C=c2c3cc([N+](=O)[O-])ccc3n3c2cc(-c2ccccc2)[n+]3C)cc1,–,inactive
NNC(=S)Nc1ccc(Cl)cc1,–,inactive
CC(=O)c1ccc(N2CCN(C(=O)c3ccc4c(c3)OCO4)CC2)cc1,5.68% (inactive),–
